# Measured values taken from PubChem BioAssay AID463173 (ICCB-Longwood Screening Facility, Harvard Medical School, 2010).
# The campaign covered roughly 52,000 compounds. About 4,300 (8.3%) were called active. What follows is part of a selection rich in actives, with near analogues and random picks from the rest. Values without a mark were called inactive. Rule as the data show it: active = survival mostly below about 52% (no sharp cut-off); inactive = mostly above about 56%.
# Test system: DeltatarO mutant
# Assay: S. aureus survival, RN4220 and DeltatarO strains – OD600, teichoic acid synthesis inhibitors, primary screen (AID 463173)
# Conditions: S. aureus RN4220 wild type/DeltatarO growth, OD600, 18 h, hits give low values, screened at 18.75 µg/mL (by protocol)
row,SMILES,survival
1,Cc1ccc2nc(-c3ccc(C)c(NC(=O)CSc4ccc(Cl)cc4)c3)oc2c1,85%
2,O=C(NCc1ccccc1)c1ccc(NC(=O)c2nsc3ccccc23)cc1,61%
3,COc1cccc(/C=N/c2nc3ccccc3n2C)c1O,122%
4,Cc1cc(C)cc(Nc2cc(C(=O)NCCCN(Cc3ccccc3)C(C)C)c3ccccc3n2)c1,-4% (active)
5,O=C(NCCSc1c[nH]c2ccccc12)c1ccccc1Cl,57%
6,COc1ccc2c(c1)CCc1sc(NC(=O)c3ccc(Cl)cc3)nc1-2,31% (active)
7,CCCNC(=O)CN1C(=O)COc2ccc(S(=O)(=O)N3CCC(C)CC3)cc21,121%
8,Cc1cccc(-n2ncc(C(=O)N3CCN(C(=O)c4ccco4)CC3)c2C2CCN(C(=O)OC(C)(C)C)CC2)c1,62%
9,COc1ccc(NC(=O)CCSc2nc(-c3ccco3)cc(C(F)(F)F)n2)cc1,57%
10,Cc1ncc(CO)c2c1Oc1nc(-c3ccccc3)nc(SCC(=O)N3CCCCC3)c1C2,85%
11,Cc1cccc(-c2noc(CNC(=O)c3ccco3)n2)c1,83%
12,CCC1CN(C(=O)N2CCC(C(=O)Nc3cc(C)ccc3C)CC2)c2ccccc2O1 (stereo unspecified),98%
13,c1ccc2c(c1)nc1n2CCC1,96%
14,C1=C(c2cccs2)OC(c2cccs2)=CC1c1cccs1,52%
15,Cc1ccccc1C(=O)Nc1cccc(C(=O)OCc2cc(=O)n3ccsc3n2)c1,72%
16,COc1ccc(CCNC(=O)c2c(C)nn(-c3ccc(F)cc3)c2-n2cccc2)cc1OC,74%
17,COc1cc2ccccc2cc1C(=O)Nc1cc(-c2nc3ccccc3o2)ccc1C,111%
18,CCOC(=O)CNC(=O)Nc1cc(C(=O)NCc2cccc(F)c2)ccc1N1CCCC1,74%
19,CCOC(=O)c1ccc(NC(=O)c2noc3c2CCCC3)cc1,0% (active)
20,Cc1cccc(-n2nc(C)c(C(=O)N3CCN(c4ccccc4)CC3)c2-n2cccc2)c1,66%
21,CCC(C)NC(=O)c1cc2n(n1)CCCN(Cc1ccc(C)cc1)C2=O (stereo unspecified),74%
22,COc1ccc2oc(-c3ccc(C)c(NC(=O)COc4cc(C)cc(C)c4)c3)nc2c1,43% (active)
23,COc1ccc2nc(NC(=O)c3nc(S(=O)(=O)Cc4ccc(C)cc4)ncc3Cl)sc2c1,82%

row,SMILES,survival
1,CCc1nn(CC(=O)NC(C)CC)c(=O)c2cc3c(OC)cccc3n12 (stereo unspecified),128%
2,O=C(COc1cccc(-n2cnnn2)c1)NC1CCCCC1,83%
3,CCc1ccccc1N(C)C(=O)c1ccc2c(=O)n3c(nc2c1)CCCCC3,81%
4,CC(Oc1ccc(F)cc1)C(=O)N1CCC(c2nc3ccccc3s2)CC1 (stereo unspecified),58%
5,COc1ccc(-c2nc3cc(C(C)C)ccc3o2)cc1NC(=O)c1ccccc1[N+](=O)[O-],50%
6,COc1ccc(OC)c(NC(=O)CSC2=Nc3ccccc3C3=NC(CC(=O)NCc4ccco4)C(=O)N23)c1 (stereo unspecified),99%
7,O=c1oc2ccccc2cc1-c1nc(-c2cccc(Cl)c2)cs1,102%
8,O=C(O)CCc1ccc(-c2ccccc2)n1-c1cccc(Br)c1,65%
9,Clc1ccc(CSc2nncn3c2cc2occc23)cc1,47%
10,O=C(COC(=O)c1ccccc1Cl)Nc1nccs1,94%
11,CCC(Sc1nc2cc(OC)c(OC)cc2c(=O)n1Cc1ccc(Cl)cc1)C(=O)NCCOC (stereo unspecified),91%
12,COc1ccc(CNC(=O)CCCn2c(=O)c3cccn3c3ccc(F)cc32)cc1OC,53%
13,COCCn1ccc2c(OCC(=O)NCc3ccc(F)cc3)cccc2c1=O,92%
14,COc1ccc(-c2cc(C(=O)Oc3ccc(C)cc3)c3ccccc3n2)cc1,11% (active)
15,O=c1[nH]c(C2CCCNC2)nc2c1nnn2Cc1ccccc1 (stereo unspecified),98%
16,Cc1cc(C)cc(N(CC(=O)Nc2c(C)cc(C)cc2C)S(=O)(=O)c2c(C)nn(C)c2C)c1,-5% (active)
17,COc1ccc(C(=O)Nc2nc3c(s2)CCc2cc(OC)ccc2-3)cc1,35% (active)
18,CSc1ccc(C2c3[nH]c4ccccc4c3CCN2C(=O)CCC2CCCC2)cc1 (stereo unspecified),74%
19,CCc1ccc(NC(=O)Cn2c(=O)c3cccn3c3ccccc32)cc1,56%
20,Oc1c(C(c2ccccc2)N2CCOCC2)sc2nc(-c3ccco3)nn12 (stereo unspecified),69%
21,CCc1nn2c(=O)cc(COC(=O)c3ccccc3NC(=O)COc3ccccc3C)nc2s1,72%
22,COc1cccc(OC(=O)N2CCOCC2)c1,103%
23,CCn1c2ccccc2c2cc(NC(=O)COc3ccc(C)c(C)c3)ccc21,119%

row,SMILES,survival
1,COc1cc(C(=O)N(Cc2cccnc2)c2nc3cc(C)c(C)cc3s2)cc(OC)c1OC,49%
2,CCc1cccc(NC(=O)Cn2c(=O)n(CCCCCC(=O)NCc3ccc(F)cc3)c(=O)c3sccc32)c1,63%
3,CSc1ccc(CCNC(=O)c2ccc(-c3nc(COc4ccc(C)cc4)c(C)o3)cc2)cc1,82%
4,O=c1c(S(=O)(=O)c2ccccc2)cn(Cc2ccc(F)cc2)c2cc(N3CCCCC3)c(F)cc12,80%
5,Cc1ccccc1NC(=O)c1ccc2nc(Cc3ccccc3)oc2c1,102%
6,Cc1cccc(CSc2ncc(Cl)c(C(=O)Nc3nnc(C)s3)n2)c1,73%
7,Cc1ccc(C)c(CN2C(=O)C(O)(c3c(C)[nH]c4ccccc34)c3ccccc32)c1 (stereo unspecified),51%
8,O=C(Cc1cccs1)NC1CC(=O)N(c2ccc(F)cc2)C1 (stereo unspecified),99%
9,Cc1ccccc1CSCCNC(=O)CN(c1ccccc1)S(=O)(=O)N(C)C,52%
10,COC(=O)C(C)n1cnc2sc3c(c2c1=O)CCCC3 (stereo unspecified),92%
11,CN(C)CCN(Cc1ccccc1)S(=O)(=O)c1ccc2[nH]c(=O)ccc2c1,95%
12,CCN(CC)S(=O)(=O)c1ccc(NC(=O)c2ccccc2)cc1,77%
13,CCNc1nc(Cl)nc(NC2CCCCC2)n1,90%
14,Cc1onc(-c2ccccc2Cl)c1C(=O)Oc1ccc(Br)cc1,41% (active)
15,COc1ccccc1N1CCN(C(=O)c2cc3c(=O)n(Cc4ccco4)ccc3nc2C)CC1,80%
16,COc1ccc(-c2ccc(Nc3ccc(C(=O)N4CCCCCC4)cc3)nn2)cc1,71%
17,COc1cc2c(-c3ccccc3C)nc3c(c(C)nn3-c3ccccc3)c2cc1OC,35% (active)
18,CCOc1ccc(CCNC(=O)C(CC)n2nc(C)c3c(C)n(-c4ccccc4)nc3c2=O)cc1 (stereo unspecified),69%
19,COc1ccc(Nc2oc(/C=C/c3cccc(OC)c3)nc2C#N)cc1,100%
20,CCOC(=O)c1c(NC(=O)/C=C/c2ccc(C)cc2)sc(C(C)=O)c1C,79%
21,COc1ccc(CNc2oc(COc3cccc(C)c3)nc2C#N)cc1,40% (active)
22,O=c1[nH]c2sc3c(c2c(=O)n1-c1ccccc1)CCCC3,70%
23,CC(=O)c1ccc(N2CCN(S(=O)(=O)c3ccc4c(c3)C(C)(C)C(=O)N4)CC2)cc1,64%

row,SMILES,survival
1,Cc1ccc(C)c(OCCSc2nc3ccccc3n2CC(=O)N2CCOCC2)c1,55%
2,CCCn1c(SCC(O)c2ccccc2)nc2ccccc21 (stereo unspecified),86%
3,CCc1ccc(CNC(=O)c2cnc(N3CCCCC3)c3ccccc23)cc1,94%
4,COc1ccc(OCc2nc3ccccc3n2C(C)C)cc1,88%
5,O=C(Cn1c(C(=O)N(Cc2ccco2)CC2CCCO2)cc2sccc21)c1ccccc1 (stereo unspecified),68% (active)
6,Cc1ccccc1-c1ccnc2[nH]n(-c3ccccc3)c(=O)c12,47% (active)
7,O=C(c1ccco1)N1CCN(Cc2cccc(Br)c2)CC1,95%
8,Cc1ccc(S(=O)(=O)c2nnn3c2nc(N(C)Cc2ccccc2)c2cc(Cl)ccc23)cc1C,108%
9,O=c1ccc(-c2ccccc2)nn1Cc1c(F)cccc1Cl,55%
10,O=c1c(-c2ccc(Cl)cc2)c(C(F)(F)F)oc2c(CN3CCCCC3)c(O)ccc12,134%
11,CCc1ccc(N2C(=O)CSC23C(=O)N(Cc2cccc(F)c2)c2ccccc23)cc1 (stereo unspecified),124%
12,O=S(=O)(NC1CCCC1)c1ccc(Br)cc1,93%
13,O=C(NCc1cccc(F)c1)c1ccc(NC(=O)c2nsc3ccccc23)cc1,-2% (active)
14,COc1ccc(C2C(C(=O)Nc3cccnc3)=C(C)Nc3nc(-c4ccc(OC)c(OC)c4)nn32)cc1 (stereo unspecified),150%
15,Cc1c(NC(=O)c2cc3ccccc3o2)cccc1-c1nc2ccccc2o1,36% (active)
16,Cc1ccc2[nH]cc(C(c3ccccc3)c3ccc(Cl)s3)c2c1 (stereo unspecified),10% (active)
17,COc1ccc(Cn2nnnc2C(C(C)C)N2CCc3ccccc32)cc1 (stereo unspecified),82%
18,Cc1ccc(-n2ncc3c(NCCc4ccccc4)ncnc32)cc1,87%
19,Cc1ccc2c(c1)-c1ncc(C(=O)c3ccccc3O)cc1CO2,3% (active)
20,O=C(Nc1ccccc1F)c1nc(S(=O)(=O)Cc2ccccc2F)ncc1Cl,-4% (active)
21,CC(C(=O)O)N1C(=O)NC2NC(=O)NC21 (stereo unspecified),54% (active)
22,Cc1cc(C)c2nc(N(Cc3cccnc3)C(=O)CCOc3ccccc3)sc2c1,84%
